TDP1 inh: inhibitors of human tyrosyl-DNA phosphodiesterase TDP1. Q9NUW8. recombinant TDP1, AlphaScreen DNA substrate cleavage. Potency, µM (series often up to 130 µM), without a hit: top-dose activity change, negative = inhibition, usual class: inhibitors. 0.28% of 350,000 active; also: potency is read from the fitted curve at half-maximal effect; % is scaled to controls: 0 for no effect and ±100 for the full control effect; nearly all actives have a fitted effect of over 40% in size
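E. coli-derived human Tdp1, 1 nM final. Cpd preinc 15 min RT; substrate 15 nM final, 5 min RT; AS bead mix 10 ug/ml final, 10 min RT. Signal loss = tyrosine-FITC cleavage. No-enzyme wells = max signal.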
HP1b chromo inh: HP1-beta chromodomain-methylated histone interaction inhibition | AlphaScreen HP1-beta / biotin-H3K9me3 peptide binding | Potency, µM (top dose mostly 114 µM), for the others: at the highest dose activity change, negative = inhibition, hits mostly inhibitors | 0.56% of 390,000 active; also: potency is read from the fitted curve at half-maximal effect; nearly all actives have a fitted effect of over 70% in size
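HP1-beta protein (50 nM final) preincubated 30 min at room temperature with biotinylated H3(1-18)K9me3 peptide (50 nM) in PBS pH 7.4, 0.01% Tween-20, then compound added for 30 min. AlphaScreen streptavidin donor/nickel chelate acceptor beads (10 ug/mL final), 30 min dark, luminescence read.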
CtBP-E1A blk: CtBP/E1A binding inhibition | 0.49% of 340,000 active | activity change, % (no concentration beside the values) | AlphaScreen GST-E1A/His-CtBP binding, 1536-well; stronger effect = lower value | AID 651724; in the data active = activity change below about -65%; inconclusive = mostly about -30% to -63%; also: % is scaled to controls: 0 for no effect and ±100 for the full control effect
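Steps: dispense buffer (Tris pH 8.0, NaCl 300 mM, TCEP 1 mM, BSA, Tween 20); add 5X protein mix (GST-E1A, His-CtBP, 125 nM each); pin 23 nL compound; 2 h at 37 °C, dark; add 5X beads (50 ug/mL); 1 h; read.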
BAZ2B block: inhibitors of human BAZ2B bromodomain. Q9UIF8. AlphaScreen BAZ2B-H3K14Ac peptide displacement. Potency, µM (doses to about 114 µM), without a hit: top-dose activity change, negative = inhibition, hits mostly inhibitors. 4.4% of 360,000 active. AID 504333; also: potency is read from the fitted curve at half-maximal effect; % is scaled to controls: 0 for no effect and ±100 for the full control effect; nearly all actives have a fitted effect of over 60% in size
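AlphaScreen displacement of biotin-H3(5-23)K14Ac peptide (50 nM final) from BAZ2B (50 nM final) in PBS pH 7.4, 0.01% Tween-20; complex preformed 30 min RT, then compounds (top 110 uM) 30 min RT, beads 20 min dark.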
Six1-Eya2 inh: Six1/Eya2 interaction inhibition. Q15475+O00167. AlphaScreen GST-Six1/His-Eya2 binding, biochemical; stronger effect = lower value. activity change, % (concentration not given with the values). 0.56% of 360,000 active; in the data active = activity change below about -65%; inconclusive = mostly about -30% to -63%; also: % is scaled to controls: 0 for no effect and ±100 for the full control effect
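Compounds are tested against tagged Six1 and Eya2 proteins bridged by glutathione donor and nickel acceptor beads; after a one-hour incubation at 37 °C without light, AlphaScreen emission is recorded.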
JMJD2A Tudor inh: JMJD2A Tudor domain (human) inhibition; AlphaScreen JMJD2A-Tudor / H3K4me3 peptide binding; Potency, µM (highest dose often 114 µM), for the others: at the highest dose activity change, negative = inhibition, usual class: inhibitors; 4.4% of 390,000 active; AID 504339; also: potency is read from the fitted curve at half-maximal effect; % is scaled to controls: 0 for no effect and ±100 for the full control effect; nearly all actives have a fitted effect of over 50% in size
* = called active by the depositor; ? = inconclusive; nt = not tested or not shown; [ ] = dose if it differs, or a comment. The list is not random: actives were taken first. Their share in the collection is about 5.3%. Unless noted, calls follow the shape of the dose curve; as a rule, active = well fitted inhibition curve with a large enough effect; inconclusive = small, poorly fitted or top-dose-only effect; inactive = no such curve, though single readings can be large or run the other way.

SMILES	TDP1 inh	HP1b chromo inh	CtBP-E1A blk	BAZ2B block	Six1-Eya2 inh	JMJD2A Tudor inh
O=C(NCCCc1cnc[nH]1)NCCCN(Cc1ccc(Cl)c(Cl)c1)c1ccc(Br)cn1	nt	nt	nt	nt	nt	50µM*
COc1ccc(C2=Nn3c(nnc3-c3ccccc3O)SC2)cc1OC	4%	nt	nt	nt	nt	-9%
CCc1ccc(NC(=O)CCn2nc(-c3ccccc3OC)c3c(C)cc(C)nc32)cc1	0%	25%	nt	-16%	nt	-19%
COc1cc(/C=C2/C(=O)NN(c3cccc(C)c3)C2=O)cc([N+](=O)[O-])c1O	-13%	?	nt	40µM*	13	56µM*
O=C(N/N=C/c1ccccn1)c1ccc(Br)cc1	3%	10%	-65*	-7%	?	?
COc1ccc(NCc2ccc3c(c2)OCO3)cc1Cl	8%	?	-2	40µM*	-24	45µM*
CCN(CC(=O)Nc1c(C(=O)OC)[nH]c2ccc(Cl)cc12)c1ccc2c(c1)OCO2	4%	?	-21	40µM*	?	56µM*
Cn1c(-c2sc3ccccc3c2Cl)n[nH]c1=S	8%	-27%	0	-12%	-2	22µM*
COc1cc(O)c2c(c1)OC(c1ccc(O)cc1)CC2=O (stereo unspecified)	nt	74%	19	-10%	19	-23%
Cc1cccc(NC(=O)CCN2CCCCC2)c1	6%	40%	1	3%	10	-5%
COc1cc(Cl)c(C)cc1NC(=O)CCn1c(=O)c2cccn2c2cccnc21	-10%	31%	nt	-3%	nt	-8%

Screening results as filed in PubChem BioAssay.
